The record followed here is PubChem BioAssay AID449762 (Southern Research Specialized Biocontainment Screening …, 2010).

In general, inhibition refers to the change of the read-out against control, counted positive when it falls.

Screen size: about 330,000 compounds; about 1,900 (0.58%) were called active. Another 4% or so got no clear call; they are omitted. Not all results are given here. Results with a measured potency or affinity are listed apart. A number with no mark means an inactive call. Rule as the data show it: inconclusive = inhibition above about 70% without an active follow-up result; inactive = below that.

This experiment in a line: M. tuberculosis growth inhibition, HTS (AID 449762).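 Also: bacterial growth assessed after seven days of incubation.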 The conditions noted are these: M. tuberculosis H37Rv growth inhibition, 7H9 media; at 25 µM; active compounds read high.
Turning to `Nc1cc(C(F)(F)F)cc([N+](=O)[O-])c1N`, the inhibition was 18%. For `CCCOP(=O)(O)c1c([N+](=O)[O-])cc(C(F)(F)F)cc1[N+](=O)[O-]` (tested in a mixture with another compound) the value was -2.65%; for `COC(=O)c1ccc(CNC(=O)C2CCC(=O)N(CCCc3ccccc3)C2)cc1` (stereo not drawn), -9.71%. The same measure for `O=C(NC1CCCCCCC1)c1ccccc1O`: 6.43%. For the compound `O=C(NC1CCCC1)c1ccccc1-c1ccccc1`, the inhibition is 64.1%. For `CN(Cc1ccccc1)S(=O)(=O)c1cccc2nsnc12` the value was -5.13%; for `COc1ccc2c(c1)O[C@@H](c1cccc(C(F)(F)F)c1)[C@H](OC(=O)NCCc1ccc(OC)c(OC)c1)C2=O`, 8.51%.

Turning to `COC(=O)[C@@H](NC(=O)O[C@@H]1C(=O)c2cc(Br)ccc2O[C@H]1c1cccc(OC)c1)C(C)C`, the inhibition was 8.75%. The same measure for `Cc1cc(=O)oc2cc(NC(=S)NNC(=O)c3c(Cl)cnn3C)ccc12`: -1.94%. The same measure for `CCN(CC)C(=O)c1ccccc1NS(C)(=O)=O`: -4.74%; for `C=CCNC(=O)CSc1nnc(-c2cccs2)o1`: 2.45%; for `CCNC(=O)CSc1nnc(-c2cccs2)o1`: 17%. For `Clc1ccc(OCCOCCN2CCCCC2)c(Br)c1` the value was -2.44%; for `CC(C)N1CCN(Cc2cccn2-c2cccnc2)CC1CCO` (stereo not drawn), -3.04%; for `CCOC(=O)C1(CCc2ccccc2)CCN(Cc2ccc(NC(C)=O)cc2)CC1`, -6.26%. For the compound `COc1cc2ncnc(NCc3ccccc3F)c2cc1OC`, the inhibition is 4.17%. For `COc1ccc2cc(C(c3nnnn3CCc3ccccc3)N3CCC(O)CC3)c(=O)[nH]c2c1` (stereo not drawn) the value was -12.3%; for `CCc1ccc2[nH]c(=O)c(C(c3nnnn3CCOC)N3CCN(c4ccccc4)CC3)cc2c1` (stereo not drawn), -6.34%; for `COc1cccc(OC)c1C(=O)NC(=S)N1CCCCC1c1cccnc1` (stereo not drawn), -6.76%. For `O=C(CCC(=O)c1cccs1)OCC(=O)c1ccc(F)cc1` the value was 1.25%. For `Cc1nn(Cc2ccccc2)c(C)c1C(=O)OCC(=O)c1cc(C)n(C2CC2)c1C`, the inhibition was 63.9%.

Regarding `COCCn1c(C)cc(C(=O)COC(=O)c2c(C)nn(Cc3ccccc3)c2C)c1C`, the inhibition was 20.6%. The same measure for `CSc1ccc(C(=O)C2CCCN(Cc3cccn3-c3cccnc3)C2)cc1` (stereo not drawn): 9.15%; for `O=C(c1ccc2c(c1)OCO2)N1CCc2ccccc21`: -5.13%; for `Cc1nc(SCC(=O)c2cc3ccccc3oc2=O)c(C#N)c(-c2ccccc2)c1C(=O)Nc1ccccc1`: 17.1%. Turning to `Cc1nc(SCC(=O)c2cc3ccccc3oc2=O)c(C#N)c(-c2cccs2)c1C(=O)Nc1ccccc1`, the inhibition was 3.9%.

For `Cc1nc(NC(=O)c2ccccc2)sc1-c1csc(Nc2ccc(Cl)cc2Cl)n1`, the inhibition is 6.01%. The same measure for `COc1ccccc1Nc1nc(-c2sc(NC(=O)CC(C)C)nc2C)cs1`: 1.91%; for `Cc1ccc(C(C)C)c(OCC(=O)Nc2ccc(N3CCN(S(C)(=O)=O)CC3)cc2)c1`: -4.74%; for `CCCCCCSc1ccc([C@H]2N[C@@](CC(C)C)(C(=O)OC)[C@H]3C(=O)N(CC)C(=O)[C@@H]23)cc1`: -1.98%. Turning to `COc1cc(NC(=S)NCCc2ccccc2)c(OC)cc1NC(=O)CC(C)C`, the inhibition was -2.92%.

With `CN1C(=S)SC(N(O)C(=O)Nc2ccccc2)C1(C)C` (stereo not drawn), the inhibition was -1.59%. In the case of `CN1C(=S)SC(N(O)C(=O)Nc2cccc3ccccc23)C1(C)C` (stereo not drawn), the inhibition was 3.28%. For `CC1=CSC2=NS(=O)(=O)CCN12` the value was -1.32%; for `COCCCNC(=O)c1c[nH]c2ccc(S(=O)(=O)N3CCC4(CC3)OCCO4)cc2c1=O`, -4.78%; for `O=C(Cn1nnc(-c2cccs2)n1)OC1CCCCC1`, 4.15%. Take `COc1ccc(-c2nnn(CC(=O)NC(=O)NC3CCCCC3)n2)cc1OC`: the inhibition is -0.345%.

For `O=C(NC(=S)NC1CCS(=O)(=O)C1)c1ccccc1` (stereo not drawn), the inhibition is -12%. In the case of `Cc1c(C(=O)N2CCC3(CC2)OCCO3)sc2ncnc(N3CCc4ccccc4C3)c12`, the inhibition is -0.89%. As to `CC(C)CCn1nnnc1C(c1ccccc1)N1CCN(C)CC1` (stereo not drawn), the inhibition is 5.26%. For `O=C(CNS(=O)(=O)c1cccs1)N1CCN(c2ccccn2)CC1` the value was 4.15%; for `CCOC(=O)N1CCN(C(=O)C2CCN(c3nnc(-n4cccc4)s3)CC2)CC1`, -4.54%; for `O=C(C1CCN(c2nnc(-n3cccc3)s2)CC1)N1CCOCC1`, -4.62%. For `CC1=NN(C(N)=S)C(=O)C1N=Nc1ccc(S(N)(=O)=O)cc1` (stereo not drawn) the value was 0.37%; for `CC1=NN(C(N)=S)C(=O)C1N=Nc1ccc(Br)cc1` (stereo not drawn), 58.6%; for `Cc1ccc(S(=O)(=O)Nc2ccc3ccccc3n2)cc1`, 0.36%. The same measure for `COc1ccccc1-c1cc2nc(C)c(CCC(=O)NC(C)CCc3ccco3)c(C)n2n1` (stereo not drawn): 2.39%. As to `Cc1nc2cc(-c3cccc(F)c3)nn2c(C)c1CCC(=O)NC(C)CCc1ccco1` (stereo not drawn), the inhibition is -9.87%. The same measure for `O=c1cc(O)nc(SCc2ccc(Cl)cc2)[nH]1`: -0.2%. For `COc1cc(-c2nnc(CSc3nnc(N)s3)o2)cc(OC)c1OC` the value was -0.69%. Turning to `Cc1nc(-n2nnc3ccccc32)c2c3c(sc2n1)CCCC3`, the inhibition is 4.15%. For `CCCc1cc(=O)n2[nH]c(C)c(-c3ccc(OC)cc3)c2n1` the value was 35.8%; for `Cc1cc(=O)n2[nH]c(C)c(-c3ccc(Cl)cc3)c2n1`, -1.1%. As for `Cc1cc(NC(=O)Cn2nnc(-c3ccccc3NC(=O)c3ccccc3F)n2)no1`, the inhibition is -4.78%. As to `CCOC(=O)c1cnc(Nc2nc3ccccc3o2)nc1CSc1ncccn1`, the inhibition is 0.71%. As for `CCCc1nc(Nc2nc3ccccc3o2)nc(C)c1C(=O)OCC`, the inhibition was -21.6%. For `Cc1nnc(SCC(=O)N(Cc2ccccc2)C(C)(C)C)[nH]c1=O` the value was 3.28%; for `O=C1c2ccccc2C(=O)N1Cc1ccc2c(c1)OCO2`, 4.9%.

Turning to `CC(C(=O)NC1CCCC1)N1C(=O)c2cccc3cccc1c23` (stereo not drawn), the inhibition was -3.8%.

Take `CCOC(=O)c1cnc(-n2nc(C)cc2C)nc1Nc1ccc(O)cc1`: the inhibition was -2.03%. Take `CCOC(=O)c1cnc(-n2nc(C)cc2C)nc1Nc1cccc(C(=O)O)c1`: the inhibition is 19.4%. Consider `COc1ccc(CN2CCn3ncc(C(=O)Nc4cccc(C)c4)c3C2=O)cc1`, for which the inhibition was 3.51%. `COc1ccc(C(CNC(=O)C2CC2)N(C)C)cc1` (stereo not drawn): the inhibition is -15.1%. For `CCSc1nnc(C)n1-c1ccc(C(=O)O)cc1` the value was -3.32%; for `CCc1ccc(OCC(=O)Nc2ccc(-c3nc4ccccc4o3)c(O)c2)cc1`, -3.85%; for `O=C1c2ccc(-c3nc4ccccc4o3)cc2C(=O)N1Cc1cccnc1`, 6.12%.

Take `CC(C)NC(=O)c1ccc(-n2c(=S)[nH]c3ccccc3c2=O)cc1`: the inhibition is -2.47%. For `CCN(CC)S(=O)(=O)c1ccc(N2CCCC2)c(NC(=O)c2nn(C)c(=O)c3ccccc23)c1` the value was -4.45%.

For `CCN(CC)S(=O)(=O)c1ccc2[nH]cc(C(=O)NCCN3CCCCCC3)c(=O)c2c1`, the inhibition is -8.55%. For `CCN(CC)S(=O)(=O)c1ccc2[nH]cc(C(=O)NCCc3ccccc3)c(=O)c2c1` the value was 4.1%; for `CCN(C(=O)c1cc(Cl)ccc1OC)c1ccccc1`, -7.73%. For `CCOC(=O)C1=C(C)C(c2cccc(Oc3ccccc3)c2)NC(=S)N1` (stereo not drawn) the value was 10.7%; for `COc1ccc(-c2csc(NS(=O)(=O)c3ccc([N+](=O)[O-])cc3)n2)cc1`, 1.1%; for `COc1ccc(-c2nc(-c3ccccn3)ncc2S(C)(=O)=O)cc1`, -1.3%. Take `Cc1ccccc1-n1c2nc(=O)n(C)c(=O)c-2cc2ccccc21`: the inhibition was 0.96%. The same measure for `Cc1ccc(-n2c3nc(=O)n(C)c(=O)c-3cc3ccccc32)cc1`: 10.4%; for `c1ccc(-c2nccc(-c3ccco3)n2)nc1`: 58.2%; for `Cc1ccc(NC(=O)CSc2nc(=O)n(CCN3CCOCC3)c3c2CCCC3)cc1`: -2.61%. For `CCCS(=O)(=O)N1CCC(C(=O)NCCc2ccccc2)CC1` the value was 4.73%; for `CCc1cc(/C(Cc2ccccn2)=N\O)c(O)cc1O`, -0.69%. For `CCc1cc(C(=O)Cc2ccccn2)c(O)cc1O`, the inhibition was -1.89%.

Regarding `CC(/C=C\c1ccccc1)=C/C(=O)O`, the inhibition is -1.86%. Consider `CC(/C=C/c1ccc(C)o1)=C\C(=O)O`, for which the inhibition is 8.65%.

As for `N#CC(C(=O)O)=C1CCCC1`, the inhibition was -4.52%. As for `COc1ccc(COc2cc(-c3cccc(OC)c3)nc3ccc(NC(=O)c4ccc(Cl)cc4)cc23)cc1`, the inhibition was 56.2%. For `COc1ccc(COc2cc(-c3cccc(OC)c3)nc3ccc(NC(=O)c4ccc(N(C)C)cc4)cc23)cc1` the value was -16.9%; for `O=C(NC1CCN(S(=O)(=O)c2ccccc2F)CC1)c1ccco1`, -8.86%.

`COc1cccc(NC(=O)CN(C)C(=O)C2CC3C=CC2C3)c1` (stereo not drawn): the inhibition was 0.94%. As for `CCN(c1ccccc1)S(=O)(=O)c1ccc(Cl)c(NC(=O)CNCc2ccccc2OC)c1`, the inhibition is -4.74%.

On to `NS(=O)(=O)c1cccc(NC(=O)COc2ccc([N+](=O)[O-])cc2)c1`, for which the inhibition was -1.48%. The same measure for `O=C(NCc1ccc(F)cc1)C1(S(=O)(=O)c2ccc(Cl)cc2)CC1`: -0.39%; for `CN(C)c1ccc(C=C2C(=O)OC(C)(C(C)(C)C)OC2=O)cc1` (stereo not drawn): 0.2%. Consider `COc1ccccc1/C=C1\N=C(C(C)(C)C)OC1=O`, for which the inhibition is 7.56%.
